For assay [1], the target named is T1, 3-phosphoinositide-dependent protein kinase 1 (Homo sapiens) (UniProt O15530).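 Note: values are mean inhibition of PDK1.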
T1 sequence (whole entry): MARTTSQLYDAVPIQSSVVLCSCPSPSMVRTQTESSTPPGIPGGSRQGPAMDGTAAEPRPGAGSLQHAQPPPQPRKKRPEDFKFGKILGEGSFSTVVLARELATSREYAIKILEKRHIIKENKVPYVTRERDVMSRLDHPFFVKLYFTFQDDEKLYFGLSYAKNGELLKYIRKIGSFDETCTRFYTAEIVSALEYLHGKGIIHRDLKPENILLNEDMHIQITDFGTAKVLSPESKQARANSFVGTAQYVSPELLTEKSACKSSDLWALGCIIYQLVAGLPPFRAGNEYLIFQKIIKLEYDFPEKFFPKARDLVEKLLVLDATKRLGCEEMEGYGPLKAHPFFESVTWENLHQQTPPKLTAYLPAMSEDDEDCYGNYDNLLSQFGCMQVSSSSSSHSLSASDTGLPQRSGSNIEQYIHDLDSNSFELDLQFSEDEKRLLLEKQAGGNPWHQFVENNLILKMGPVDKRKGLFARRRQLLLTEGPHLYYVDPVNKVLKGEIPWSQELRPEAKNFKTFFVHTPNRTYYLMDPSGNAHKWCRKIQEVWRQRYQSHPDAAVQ
Conditions: at 0.1 µM.

Assay [2] concerns the target cAMP-dependent protein kinase catalytic subunit alpha (Homo sapiens) (UniProt P17612). The conditions noted are these: at 0.1 µM.
The target is the same in assay [3]. Conditions: at 1 µM.
The target of assay [4] is Protein kinase C alpha type (Homo sapiens) (UniProt P17252). The conditions noted are these: at 0.1 µM.
Assay [5] shares this target. The conditions noted are these: at 1 µM.
Assay [6] concerns the target Protein kinase C beta type (Homo sapiens) (UniProt P05771). The conditions noted are these: at 0.1 µM.
Assay [7] has the same target. Conditions: at 1 µM.
Assay [8] deals with Protein kinase C eta type (Homo sapiens) (UniProt P24723). The conditions noted are these: at 0.1 µM.
Protein kinase C eta type (Homo sapiens), sequence (P24723 whole entry): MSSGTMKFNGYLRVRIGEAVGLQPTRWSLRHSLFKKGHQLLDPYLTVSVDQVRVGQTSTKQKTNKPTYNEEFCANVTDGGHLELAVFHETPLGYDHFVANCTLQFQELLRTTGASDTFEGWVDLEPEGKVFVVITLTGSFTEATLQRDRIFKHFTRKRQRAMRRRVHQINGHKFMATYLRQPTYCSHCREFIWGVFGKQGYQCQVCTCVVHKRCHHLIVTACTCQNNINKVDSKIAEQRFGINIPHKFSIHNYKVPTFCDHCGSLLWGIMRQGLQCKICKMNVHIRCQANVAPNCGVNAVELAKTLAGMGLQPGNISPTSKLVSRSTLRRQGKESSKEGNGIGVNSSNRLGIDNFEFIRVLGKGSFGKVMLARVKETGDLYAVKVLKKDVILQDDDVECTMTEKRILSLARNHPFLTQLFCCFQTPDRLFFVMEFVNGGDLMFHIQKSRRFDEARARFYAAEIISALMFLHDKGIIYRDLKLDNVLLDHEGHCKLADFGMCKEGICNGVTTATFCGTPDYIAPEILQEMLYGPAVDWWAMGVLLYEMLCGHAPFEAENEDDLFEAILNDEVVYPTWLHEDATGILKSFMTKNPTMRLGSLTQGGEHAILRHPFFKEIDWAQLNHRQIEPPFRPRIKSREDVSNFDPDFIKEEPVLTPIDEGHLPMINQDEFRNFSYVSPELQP
For assay [9] the target is unchanged. Conditions: at 1 µM.
In assay [10] the target is Protein kinase C gamma type (Homo sapiens) (UniProt P05129). Conditions: at 0.1 µM.
For assay [11] the target is unchanged. The conditions noted are these: at 1 µM.
The target of assay [12] is T2, Protein kinase C iota type (Homo sapiens) (UniProt P41743).
T2 sequence (whole entry): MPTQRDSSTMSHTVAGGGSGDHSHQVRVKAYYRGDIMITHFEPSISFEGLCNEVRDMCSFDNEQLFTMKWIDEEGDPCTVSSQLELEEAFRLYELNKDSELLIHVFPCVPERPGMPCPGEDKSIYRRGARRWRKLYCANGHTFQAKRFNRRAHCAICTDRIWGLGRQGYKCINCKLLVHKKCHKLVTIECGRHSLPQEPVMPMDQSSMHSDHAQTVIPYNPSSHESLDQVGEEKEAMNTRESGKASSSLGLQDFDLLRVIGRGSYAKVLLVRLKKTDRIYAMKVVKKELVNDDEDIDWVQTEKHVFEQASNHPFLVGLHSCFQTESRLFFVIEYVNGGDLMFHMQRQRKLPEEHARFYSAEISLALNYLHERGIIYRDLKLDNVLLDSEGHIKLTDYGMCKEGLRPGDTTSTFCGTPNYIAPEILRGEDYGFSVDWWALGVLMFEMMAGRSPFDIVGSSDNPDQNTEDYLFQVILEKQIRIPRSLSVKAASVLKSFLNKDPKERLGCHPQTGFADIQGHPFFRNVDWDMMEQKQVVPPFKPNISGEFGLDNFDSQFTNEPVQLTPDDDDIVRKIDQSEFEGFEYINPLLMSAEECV
The conditions noted are these: at 0.1 µM.

Assay [13] has as its target T2, Protein kinase C iota type (Homo sapiens). Conditions: at 1 µM.
For assay [14], the target named is Protein kinase C theta type (Homo sapiens) (UniProt Q04759). The conditions noted are these: at 0.1 µM.
Protein kinase C theta type (Homo sapiens), sequence (Q04759 whole entry, looked up): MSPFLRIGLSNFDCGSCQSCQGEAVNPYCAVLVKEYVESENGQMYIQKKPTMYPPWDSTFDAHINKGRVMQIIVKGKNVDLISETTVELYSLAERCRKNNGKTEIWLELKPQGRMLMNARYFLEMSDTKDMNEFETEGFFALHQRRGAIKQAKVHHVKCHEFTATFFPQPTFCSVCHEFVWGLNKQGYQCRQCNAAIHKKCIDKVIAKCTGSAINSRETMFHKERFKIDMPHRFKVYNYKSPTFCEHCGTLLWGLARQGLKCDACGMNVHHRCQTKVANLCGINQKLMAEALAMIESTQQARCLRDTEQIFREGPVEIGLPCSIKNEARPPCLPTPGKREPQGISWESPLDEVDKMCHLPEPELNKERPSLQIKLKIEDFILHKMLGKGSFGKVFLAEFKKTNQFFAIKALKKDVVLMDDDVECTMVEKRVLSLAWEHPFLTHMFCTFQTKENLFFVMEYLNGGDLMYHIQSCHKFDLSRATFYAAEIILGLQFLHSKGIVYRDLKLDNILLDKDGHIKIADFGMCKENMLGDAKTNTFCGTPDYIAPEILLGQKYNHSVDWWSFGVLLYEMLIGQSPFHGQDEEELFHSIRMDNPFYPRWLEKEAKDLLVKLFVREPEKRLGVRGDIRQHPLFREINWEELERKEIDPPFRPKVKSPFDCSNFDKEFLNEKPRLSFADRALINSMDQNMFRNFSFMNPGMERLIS
For assay [15] the target is unchanged. Conditions: at 1 µM.
Assay [16] has as its target Protein kinase C beta type (Homo sapiens) (UniProt P05771). Conditions: at 0.1 µM. The source holds these as a separate data set.
The target is the same in assay [17]. The conditions noted are these: at 1 µM. The source holds these as a separate data set.
The target of assay [18] is T3, Serine/threonine-protein kinase D1 (Homo sapiens) (UniProt Q15139).
T3 sequence (whole entry): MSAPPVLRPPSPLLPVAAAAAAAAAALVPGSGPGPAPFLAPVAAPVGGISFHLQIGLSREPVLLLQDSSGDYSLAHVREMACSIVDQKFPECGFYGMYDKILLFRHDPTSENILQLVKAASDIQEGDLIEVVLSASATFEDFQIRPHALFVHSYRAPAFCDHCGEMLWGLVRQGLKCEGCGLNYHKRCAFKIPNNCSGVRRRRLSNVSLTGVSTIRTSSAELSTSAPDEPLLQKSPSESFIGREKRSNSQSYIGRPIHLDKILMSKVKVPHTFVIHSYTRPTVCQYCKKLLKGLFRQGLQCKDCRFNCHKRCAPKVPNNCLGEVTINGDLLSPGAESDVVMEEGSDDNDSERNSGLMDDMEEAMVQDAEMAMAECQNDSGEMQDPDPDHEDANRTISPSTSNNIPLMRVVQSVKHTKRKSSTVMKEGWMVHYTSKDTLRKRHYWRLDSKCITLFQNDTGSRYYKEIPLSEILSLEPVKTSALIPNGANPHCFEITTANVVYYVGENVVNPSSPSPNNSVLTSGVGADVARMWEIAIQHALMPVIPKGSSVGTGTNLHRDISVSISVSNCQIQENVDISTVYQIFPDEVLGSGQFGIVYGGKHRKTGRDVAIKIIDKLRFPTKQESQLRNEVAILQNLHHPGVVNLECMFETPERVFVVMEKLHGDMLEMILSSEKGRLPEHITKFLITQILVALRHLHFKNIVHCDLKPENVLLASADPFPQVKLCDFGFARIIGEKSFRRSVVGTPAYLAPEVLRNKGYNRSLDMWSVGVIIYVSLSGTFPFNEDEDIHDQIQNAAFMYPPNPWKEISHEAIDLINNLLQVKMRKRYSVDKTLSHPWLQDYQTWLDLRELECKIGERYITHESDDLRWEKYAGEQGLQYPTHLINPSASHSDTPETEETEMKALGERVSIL
The conditions noted are these: at 0.1 µM.

The target in assay [19] is T3, Serine/threonine-protein kinase D1 (Homo sapiens). The conditions noted are these: at 1 µM.
Assay [20] addresses T4, Serine/threonine-protein kinase D2 (Homo sapiens) (UniProt Q9BZL6).
T4 sequence (whole entry): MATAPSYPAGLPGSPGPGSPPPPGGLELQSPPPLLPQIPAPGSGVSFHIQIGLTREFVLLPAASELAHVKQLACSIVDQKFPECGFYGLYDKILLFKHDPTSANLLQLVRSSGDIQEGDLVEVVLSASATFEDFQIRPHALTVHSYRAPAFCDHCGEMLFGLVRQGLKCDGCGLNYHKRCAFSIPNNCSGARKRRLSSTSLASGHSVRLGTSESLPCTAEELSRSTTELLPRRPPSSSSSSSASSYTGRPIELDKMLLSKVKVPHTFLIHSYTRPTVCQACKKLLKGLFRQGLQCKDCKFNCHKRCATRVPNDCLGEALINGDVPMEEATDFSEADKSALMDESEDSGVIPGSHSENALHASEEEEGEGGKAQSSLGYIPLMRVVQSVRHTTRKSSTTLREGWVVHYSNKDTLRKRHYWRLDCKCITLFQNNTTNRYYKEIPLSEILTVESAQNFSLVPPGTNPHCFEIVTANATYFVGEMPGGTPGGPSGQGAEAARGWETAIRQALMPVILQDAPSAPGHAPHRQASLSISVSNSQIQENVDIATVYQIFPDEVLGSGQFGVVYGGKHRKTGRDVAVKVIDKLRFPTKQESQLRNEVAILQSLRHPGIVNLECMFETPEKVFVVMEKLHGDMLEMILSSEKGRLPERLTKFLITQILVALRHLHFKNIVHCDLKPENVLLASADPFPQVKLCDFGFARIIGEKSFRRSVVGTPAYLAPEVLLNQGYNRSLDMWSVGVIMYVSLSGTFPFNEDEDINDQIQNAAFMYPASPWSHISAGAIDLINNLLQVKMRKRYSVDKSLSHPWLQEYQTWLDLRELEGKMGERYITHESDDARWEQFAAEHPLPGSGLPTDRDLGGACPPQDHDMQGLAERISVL
The conditions noted are these: at 0.1 µM.

Protein kinase C beta type (Homo sapiens), sequence (P05771 2-671 limits assumed): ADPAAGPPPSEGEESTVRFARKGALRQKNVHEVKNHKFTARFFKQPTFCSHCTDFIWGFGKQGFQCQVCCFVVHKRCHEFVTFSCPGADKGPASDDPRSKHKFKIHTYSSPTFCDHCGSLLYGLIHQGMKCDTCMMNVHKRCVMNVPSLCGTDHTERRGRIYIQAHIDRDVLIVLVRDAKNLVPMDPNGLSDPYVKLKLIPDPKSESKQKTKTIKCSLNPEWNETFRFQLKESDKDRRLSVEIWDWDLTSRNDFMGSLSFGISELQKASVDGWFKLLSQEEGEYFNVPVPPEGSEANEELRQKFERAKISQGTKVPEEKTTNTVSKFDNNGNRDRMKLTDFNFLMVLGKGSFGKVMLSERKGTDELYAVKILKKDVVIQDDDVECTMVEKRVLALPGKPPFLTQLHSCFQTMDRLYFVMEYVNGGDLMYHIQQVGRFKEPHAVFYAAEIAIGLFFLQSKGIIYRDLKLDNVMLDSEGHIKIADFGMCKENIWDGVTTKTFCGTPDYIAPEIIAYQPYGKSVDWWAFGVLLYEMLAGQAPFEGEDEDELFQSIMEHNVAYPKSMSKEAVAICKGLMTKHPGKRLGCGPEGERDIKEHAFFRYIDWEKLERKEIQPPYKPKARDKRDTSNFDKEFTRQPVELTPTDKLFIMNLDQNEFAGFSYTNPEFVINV

With `CN(C)CCCn1c(-c2nonc2N)nc2cnccc21`, the inhibition in assay [1] is 1.51%; in assay [2], 2.1%; in assay [3] it was 3.18%; in [4], 0.8%; in [5] it was 3.62%; in assay [6] it was 1.86%. The inhibition in assay [7] was 14.5%; in [8], 6.38%; in assay [9] it was 10%; in [10], 4.42%; in assay [11], 4.25%; in [12], 2.62%. Besides, the inhibition in [13] was 3.77%; in [14], 2.2%; in [15] it was 1.32%; in assay [16], 2.32%; in [17], 4.48%; in assay [18], 3.41%. Moreover, the inhibition in assay [19] amounted to 7.59%; in assay [20], 4.15%.

As to `CCCN1CCCC(c2ccc(Nc3nc(Nc4cc(F)ccc4C(N)=O)c4cc[nH]c4n3)c(OC)c2)C1` (stereo not given), the inhibition was 2.08% in [1]; 2.2% in assay [2]; 2.23% in [3]; 2.24% in [4]; 15.9% in assay [5]; -0.31% in [6]. The inhibition in assay [7] worked out at 3.2%; in assay [8], 1.86%; in assay [9], 1.44%; in assay [10], 5.05%; in assay [11] it was 22%; in assay [12], 0.84%. Further, the inhibition stood at 2.93% in assay [13]; 1.64% in assay [14]; 4.89% in [15]; 1.85% in [16]; 5.27% in [17]; 32.2% in assay [18]. Besides, the inhibition in [19] was determined as 79.5%; in [20], 25.9%.

Turning to `Cc1cc(-c2ccccn2)cc(C)c1/C=C/c1cncc(-c2nn[nH]n2)c1`, the inhibition is -0.5% in [1]; 1.63% in [2]; 1.8% in assay [3]; 0.99% in assay [4]; 3.52% in [5]; 0.54% in assay [6]. Moreover, the inhibition stood at 0.37% in assay [7]; 2.25% in [8]; 5.16% in assay [9]; 1.57% in assay [10]; 2.83% in assay [11]; 0.86% in assay [12]. For the same compound, the inhibition stood at 1.38% in assay [13]; 1.86% in assay [14]; 3.08% in [15]; 1.2% in assay [16]; 2.79% in [17]; 6.68% in [18]. The figures for the inhibition in assay [19] and in assay [20] were 11% and 6.87%, respectively.

As to `Oc1cccc(-c2nc(-c3ccccc3)[nH]c2-c2ccncc2)c1`, the inhibition stood at 4.03% in assay [1]; 2.46% in assay [2]; 6.88% in assay [3]; 0.69% in [4]; 3.01% in assay [5]; 2.07% in [6]. Also, the inhibition in assay [7] amounted to 8.23%; in assay [8] it was 2.41%; in [9] it was 9.76%; in assay [10], 2.86%; in assay [11] it was 5.82%; in assay [12] it was 1.08%. The inhibition in assay [13] was 0.18%; in assay [14], 2.11%; in [15], 3.65%; in assay [16], 0.99%; in [17], 7.1%; in assay [18], 3.05%. Also, the inhibition came out at 5.51% in [19] and 3.64% in assay [20].

`COC(=O)c1cncc(/C=C/c2c(C)cc(O)cc2C)c1`: the inhibition in assay [1] was -0.19%; in [2], 1.8%; in assay [3] it was 2.3%; in assay [4] it was 0.98%; in assay [5], 1.39%; in [6], 0.78%. The inhibition in [7] amounted to 2.09%; in [8], 4.57%; in assay [9], 5.34%; in [10], 6.64%; in [11] it was 3.93%; in assay [12], 2.79%. The inhibition was 0.49% in [13]; 2.55% in assay [14]; 3.44% in [15]; -1.36% in assay [16]; 2.82% in [17]; 3.37% in assay [18]. The inhibition in [19] was determined as 5%; in assay [20], 3.87%.

With `Cc1nc(-c2ccccc2)n2nc(NCCCN3CCOCC3)ncc12`, the inhibition in assay [1] is 2.52%; in [2], 2.1%; in assay [3], 2.12%; in [4], -0.23%; in assay [5], 0.9%; in [6] it was -0.19%. Moreover, the inhibition in assay [7] was 0.04%; in assay [8] it was 0.77%; in [9], 4.23%; in assay [10], 2.71%; in assay [11] it was 4.35%; in assay [12], -0.08%. Also, the inhibition in assay [13] is -1.15%; in [14] it was 1.47%; in assay [15] it was -0.08%; in assay [16], 1.18%; in assay [17], 2.05%; in assay [18], 2.52%. The inhibition stood at 3.13% in assay [19] and 2.7% in assay [20].

For the compound `Cc1ccc(C(=O)NC2CC2)cc1-c1ccc2[nH]ncc2c1`, the inhibition is -3.15% in assay [1]; -2.46% in assay [2]; 0.47% in assay [3]; -0.47% in assay [4]; 0.07% in assay [5]; -0.41% in assay [6]. Besides, the inhibition in assay [7] is -0.31%; in assay [8] it was -4.21%; in [9], -3.72%; in [10] it was -0.11%; in assay [11] it was 0.02%; in [12], -1.83%. The inhibition is -1.13% in assay [13]; -1.64% in [14]; 0.05% in [15]; -0.94% in [16]; -0.69% in assay [17]; -4.08% in assay [18]. In addition, the figures for the inhibition in assay [19] and in assay [20] were -2.68% and -2.91%, respectively.

The values are drawn from ChEMBL document CHEMBL1961873, “Compounds: GSK PKIS; Assays: Nanosyn kinase panel” (2012).
